In all, about 33,000 sequences were measured (“normalized occupancy”: median about 0.075, highest 2% from about 0.095 on). Many of the other results were omitted from the sample, so the highest values are more common in it than they were.

The target of this assay is MaxL homodimer (Homo sapiens, UniProt P61244 1-160). The assay is described as follows: universal protein-binding microarray (PBM); PBS-based mixture, 10 nM His-tagged protein dimer, 2% milk, 200 ng/uL BSA, 50 ng/uL salmon testes DNA, 0.02% TX-100; detection with Alexa 488 anti-His antibody;; high values mean tight binding. The conditions noted are these: protein: recombinant; tags: C-terminal His-tag (pET21a); chain copies: 2; dsDNA, one strand shown. The procedure, abridged: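 His-tagged protein dimer at 10 nM was bound to Agilent 4 x 44 K 'all 10-mer' universal arrays and detected with 10 ng/μL fluorophore-conjugated anti-His antibody on a GenePix 4400A, giving an intensity per 8-mer. Binding occupancy normalises each intensity to the top-ranked one.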
Chain of MaxL homodimer (P61244 whole entry): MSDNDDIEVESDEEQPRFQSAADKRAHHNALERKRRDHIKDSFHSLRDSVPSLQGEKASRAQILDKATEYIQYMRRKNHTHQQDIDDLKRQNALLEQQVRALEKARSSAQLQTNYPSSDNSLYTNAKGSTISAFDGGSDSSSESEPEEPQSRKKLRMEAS
As for GGCCACGA, the binding signal is 0.0815 normalized occupancy.

Turning to AGGTGTAT, the binding signal worked out at 0.0924 normalized occupancy.

Turning to GACAGAGA, the binding signal was found to be 0.0724 normalized occupancy.

In the case of AACTCCAG, the binding signal was 0.0726 normalized occupancy.

On to AAATGGTA, for which the binding signal worked out at 0.0806 normalized occupancy.

Turning to CAATGCTC, the binding signal stood at 0.0774 normalized occupancy.

Regarding CCTAGTGC, the binding signal was determined as 0.0733 normalized occupancy.

With CCATGCGA, the binding signal was determined as 0.1 normalized occupancy.

Turning to AGTCAGCG, the binding signal was 0.0777 normalized occupancy.

As for ATGTGAAA, the binding signal was found to be 0.0872 normalized occupancy.

As to TACGTAGA, the binding signal was 0.0768 normalized occupancy.

For the sequence CTTAAGCA, the binding signal is 0.077 normalized occupancy.

CTTTCCAA: the binding signal turned out to be 0.0733 normalized occupancy.

As for CACCTGAG, the binding signal is 0.0741 normalized occupancy.

Take ACGGGACA: the binding signal was 0.0774 normalized occupancy.

As to AACAGGTC, the binding signal is 0.0733 normalized occupancy.

For CCAATTCG, the binding signal was 0.0738 normalized occupancy.

ACATGCCG: the binding signal was found to be 0.103 normalized occupancy.

As for CTTTACCA, the binding signal stood at 0.0764 normalized occupancy.

On to ACGCCACA, for which the binding signal came out at 0.0778 normalized occupancy.

On to ATGCGCAC, for which the binding signal is 0.0828 normalized occupancy.

Turning to AGCCACGC, the binding signal amounted to 0.109 normalized occupancy.

Consider AACATACC, for which the binding signal is 0.086 normalized occupancy.

Regarding ACCGTGTA, the binding signal came to 0.0779 normalized occupancy.

As for ACATGATC, the binding signal is 0.101 normalized occupancy.

On to GGCATCAC, for which the binding signal is 0.0813 normalized occupancy.

For AATGTGGA, the binding signal was 0.0903 normalized occupancy.

As to CCGACTTA, the binding signal was 0.0735 normalized occupancy.

On to AGCGCGTG, for which the binding signal was found to be 0.117 normalized occupancy.

Take AAAGGTGT: the binding signal was determined as 0.0816 normalized occupancy.

Turning to ATGACGTG, the binding signal worked out at 0.0885 normalized occupancy.

As for CACGCTAA, the binding signal is 0.0891 normalized occupancy.

In the case of CACGTCGC, the binding signal was found to be 0.0825 normalized occupancy.

As for CGCATGAA, the binding signal amounted to 0.0861 normalized occupancy.

Regarding TACATACA, the binding signal turned out to be 0.092 normalized occupancy.

Take CTCGTGGA: the binding signal came to 0.103 normalized occupancy.

With GCGTACAA, the binding signal is 0.0756 normalized occupancy.

For the sequence CGGTCTCA, the binding signal is 0.0736 normalized occupancy.

For the sequence CTCGTGTC, the binding signal was determined as 0.0959 normalized occupancy.

In the case of CAAGTGGG, the binding signal came to 0.0807 normalized occupancy.

With GCATGTCC, the binding signal was determined as 0.0929 normalized occupancy.

For the sequence GAGTGATA, the binding signal stood at 0.0802 normalized occupancy.

Take GGACGTGA: the binding signal was found to be 0.0764 normalized occupancy.

Regarding CGTTATAA, the binding signal stood at 0.079 normalized occupancy.

Regarding GGCATGAC, the binding signal turned out to be 0.0858 normalized occupancy.

Consider CACACGCG, for which the binding signal came to 0.124 normalized occupancy.

As for GACGTGAA, the binding signal stood at 0.0766 normalized occupancy.

Consider AATATGCG, for which the binding signal stood at 0.0761 normalized occupancy.

On to GCCATCAC, for which the binding signal stood at 0.0781 normalized occupancy.

Regarding GCAACAGA, the binding signal amounted to 0.0747 normalized occupancy.

For TACATGAA, the binding signal is 0.0793 normalized occupancy.

As to ACGGGGAC, the binding signal came out at 0.0795 normalized occupancy.

Regarding CATGTACC, the binding signal was 0.0843 normalized occupancy.

For CACGAGTA, the binding signal was 0.103 normalized occupancy.

For CGTGGTCC, the binding signal was found to be 0.0896 normalized occupancy.

Regarding AGCGTATG, the binding signal came to 0.0754 normalized occupancy.

For AGCGTGGA, the binding signal amounted to 0.106 normalized occupancy.

As for AAACAGTG, the binding signal was 0.0728 normalized occupancy.

Take AGTTTACA: the binding signal turned out to be 0.0773 normalized occupancy.

For the sequence GAGCATGC, the binding signal turned out to be 0.113 normalized occupancy.

Consider CAACACGC, for which the binding signal came out at 0.0995 normalized occupancy.

For the sequence GGTTTGTA, the binding signal was found to be 0.0749 normalized occupancy.

Take ACATGGAT: the binding signal was 0.101 normalized occupancy.

With GCATGTAA, the binding signal was 0.0836 normalized occupancy.

Turning to AACGTTGA, the binding signal is 0.0764 normalized occupancy.

Consider AGCCCTCC, for which the binding signal stood at 0.0723 normalized occupancy.

Take TCACGCAA: the binding signal worked out at 0.0764 normalized occupancy.

As to AAAGCGCG, the binding signal was determined as 0.0769 normalized occupancy.

Take CGTGTGCC: the binding signal turned out to be 0.0918 normalized occupancy.

For the sequence ACGTGCCG, the binding signal came to 0.0929 normalized occupancy.

CATGCTCC: the binding signal worked out at 0.105 normalized occupancy.

Consider AGCCATGG, for which the binding signal worked out at 0.0832 normalized occupancy.

As to GGTTGACA, the binding signal worked out at 0.0758 normalized occupancy.

Turning to AAACGTGT, the binding signal worked out at 0.1 normalized occupancy.

With GTCGTGTA, the binding signal was found to be 0.0822 normalized occupancy.

As for CCCGTGGC, the binding signal was determined as 0.0811 normalized occupancy.

For AGAGTCGC, the binding signal came out at 0.0764 normalized occupancy.

For AGGTGACC, the binding signal was found to be 0.0766 normalized occupancy.

On to GTGACCCA, for which the binding signal stood at 0.0762 normalized occupancy.

With AAGCGTCA, the binding signal came out at 0.0737 normalized occupancy.

Consider CCAAACGC, for which the binding signal stood at 0.073 normalized occupancy.

Take AGCATCCC: the binding signal was 0.077 normalized occupancy.

Regarding ATGTGCAC, the binding signal is 0.0959 normalized occupancy.

CGCTTATA: the binding signal is 0.0805 normalized occupancy.

Turning to CAACGTTG, the binding signal was found to be 0.083 normalized occupancy.

For the sequence GCCCACCC, the binding signal amounted to 0.087 normalized occupancy.

With TACAGACA, the binding signal came to 0.0803 normalized occupancy.

On to GACGCATA, for which the binding signal turned out to be 0.0777 normalized occupancy.

On to AACATGGC, for which the binding signal worked out at 0.0896 normalized occupancy.

For CAAATGAC, the binding signal amounted to 0.0825 normalized occupancy.

In the case of CTCATGGA, the binding signal came out at 0.0927 normalized occupancy.

On to ATGGCACA, for which the binding signal worked out at 0.0786 normalized occupancy.

For the sequence ATGCCAAA, the binding signal is 0.0777 normalized occupancy.

Take AGTGCATC: the binding signal was found to be 0.0772 normalized occupancy.

Turning to TTAGTAAA, the binding signal was 0.0726 normalized occupancy.

Regarding AAACATTA, the binding signal stood at 0.0779 normalized occupancy.

Turning to AGTCATGC, the binding signal was determined as 0.096 normalized occupancy.

Consider AGGCGTCA, for which the binding signal amounted to 0.0742 normalized occupancy.

For CGCAACTA, the binding signal is 0.0738 normalized occupancy.

With CAACCTAA, the binding signal was found to be 0.0744 normalized occupancy.

On to ACATGCCC, for which the binding signal turned out to be 0.099 normalized occupancy.

In the case of AAGCACGC, the binding signal amounted to 0.0949 normalized occupancy.

As to ACGTGGTC, the binding signal stood at 0.106 normalized occupancy.

For the sequence ATGCTGGC, the binding signal is 0.0864 normalized occupancy.

Consider CTCGTTTC, for which the binding signal turned out to be 0.0748 normalized occupancy.

As for CTGCACGC, the binding signal was 0.0997 normalized occupancy.

For CAACATGG, the binding signal was 0.0932 normalized occupancy.

In the case of AATGCTGG, the binding signal was found to be 0.0789 normalized occupancy.

For the sequence ATTAAAGA, the binding signal was 0.0773 normalized occupancy.

With CGCAGTAC, the binding signal was determined as 0.0724 normalized occupancy.

The values are drawn from paper PMC4242493, “Sequence specificity incompletely defines the genome-wide occupancy of Myc”.
